Data from PubChem BioAssay (EPA / NIEHS).
More than one record can exist for a structure, and the calls need not agree. Active and inactive are the calls of the source. How the source made its calls: active means hit-call score of the fitted dose curve at least 0.9, where 1 is the maximum; inactive means score below 0.9.

Assay: CCTE_Shafer_MEA_acute_interburst_interval_mean: CCTE's Neural Acute Assay for Mean Interburst Interval, Shafer Lab (AID 2284016);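 further: percent change of mean interburst interval versus each well's own pre-dose baseline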
Method: CCTE_Shafer_MEA_acute assay is conducted using Axion Biosystems 48 well microelectrode array (MEA) plates and Maestro recording system. Each well of the MEA plate contains a grid of 16 microelectrodes embedded in the culture surface. Electrically active cells, such as neurons, can be cultured over the electrodes, and electrical activity in these cells can be recorded extracellularly. The spontaneous firing of neurons is captured from each electrode on a microsecond timescale providing both temporally and spatially precise data. […] The CCTE_Shafer_MEA_acute assay uses primary cultures of rat cortical neurons. As these cultures mature over time, neural networks develop functional activity and form cohesive networks in which electrical activity can be highly coordinated. Baseline 40-minute recordings are made on days post-plating 13 or 15, followed by a secondary 40-minute recording after chemical exposure.CCTE_Shafer_MEA_acute_interburst_interval_mean is a component of the CCTE_Shafer_MEA_acute assay. It measures the average time between the start of consecutive single-electrode bursts (temporally-clustered groups of action potential firing) during a recording in a microelectrode array (MEA) using Axion Biosystems Maestro 768 channel amplifier with the AxIS adaptive spike detector. The recordings before and after chemical treatment are used to calculate a percent change in the mean inter-burst interval in each well.Data from the assay component CCTE_Shafer_MEA_acute_interburst_interval_mean was analyzed into 1 assay endpoint. This assay endpoint, CCTE_Shafer_MEA_acute_interburst_interval_mean, was analyzed in the negative analysis fitting direction relative to DMSO as the negative control and baseline of activity. Using a type of functional reporter, gain or loss-of-signal activity can be used to understand electrical activity.
Spontaneous activity in the cortical cultures was recorded using an Axion Biosystems Maestro 768 channel amplifier and Axion Integrated Studios (AxIS) v1.8 (or later) software. The amplifier recorded from all channels simultaneously (gain = 1200 x; sampling rate = 12.5 kHz/channel): raw signals were filtered with a Butterworth band-pass filter (300-5000 Hz), which filters out slower local field potentials leaving only fast potentials, i.e., "spikes", arising from extracellular currents associated with action potentials (Pine 2006; Wheeler and Nam 2011). On-line spike detection of filtered signals was conducted with the AxIS adaptive spike detector, using a threshold of 8x the root mean squared (rms) noise on each channel. Any electrodes with rms noise levels greater than 5 uV were grounded (e.g., no data were recorded). Once grounded, an electrode was grounded for the duration of the experiment. All recordings were conducted at 37 C. Wells were deemed usable if on the day of the exposure >/= 10 electrodes were active (defined as >/= 5 spikes/min). On DIV 13 or 15, a minimum of three wells from one cortical culture preparation were treated with each compound (0.03-40 uM). Prior to recording baseline activity, each mwMEA plate was placed in the Maestro at 37 C and allowed to sit for 20 min while firing rates stabilized. Baseline activity (40 min) was recorded before the addition of each compound. An additional 40 min of spontaneous activity was recorded in the presence of each compound. Changes in network parameters relative to baseline were assessed following compound treatment.
In the case of `CON(C)C(=O)Nc1ccc(Cl)c(Cl)c1`, the outcome is reported as “inactive”.
With `CC(C)(C)c1ccc(CSc2cnn(C(C)(C)C)c(=O)c2Cl)cc1` the AC50 was 0.492 µM (active).
For `C=CCC1=C(C)C(OC(=O)C2C(C=C(C)C)C2(C)C)CC1=O` (stereo not given), the AC50 was 3.88 µM (active) and the outcome was “inactive”.
For `COP(N)(=O)SC` (stereo not given), the outcome was “inactive”.
In the case of `COC(=O)C(C)Oc1ccc(Oc2ccc(Cl)cc2Cl)cc1` (stereo not given), the outcome is reported as “inactive”.
With `CS/C(C)=N/OC(=O)N(C)SN(C)C(=O)O/N=C(\C)SC` the AC50 was 29.7 µM (active).
In the case of `COC(=O)N(OC)c1ccccc1COc1ccn(-c2ccc(Cl)cc2)n1`, the outcome is reported as “inactive”.
With `CNC(=O)ON=CC(C)(C)SC` the outcome was “inactive”.
With `N#Cc1nn(-c2c(Cl)cc(C(F)(F)F)cc2Cl)c(N)c1S(=O)C(F)(F)F` (stereo not given) the AC50 was 8.32 µM (active) and the outcome was “inactive”.
In the case of `CCNc1nc(Cl)nc(NC(C)C)n1`, the outcome is reported as “inactive”.
For `CO/C=C(/C(=O)OC)c1ccccc1Oc1cc(Oc2ccccc2C#N)ncn1`, the AC50 was 11.1 µM (active).
With `O=C(O)c1nc(Cl)ccc1Cl` the outcome was “inactive”.
In the case of `CC1COC(Cn2cncn2)(c2ccc(Oc3ccc(Cl)cc3)cc2Cl)O1` (stereo not given), the outcome is reported as “inactive”.
With `N#CC(CCc1ccc(Cl)cc1)(Cn1cncn1)c1ccccc1` (stereo not given) the outcome was “inactive”.
With `CCCN(CCC)c1c([N+](=O)[O-])cc(S(N)(=O)=O)cc1[N+](=O)[O-]` the AC50 was 5 µM (active).
In the case of `CC(Oc1ccc(Cl)cc1Cl)C(=O)O` (stereo not given), the outcome is reported as “inactive”.
In the case of `Fc1ccc(Oc2ccnc3cc(Cl)cc(Cl)c23)cc1`, the outcome is reported as “inactive”.
With `CCOP(=S)(OCC)SCn1c(=O)oc2cc(Cl)ccc21` the AC50 was 30.2 µM (active).
With `COc1ccc(C(c2ccc(OC)cc2)C(Cl)(Cl)Cl)cc1` the outcome was “inactive”.
In the case of `CCCCNC(=O)OCC#CI`, the AC50 is reported as 31.4 µM (active).
In the case of `CCCC1COC(Cn2cncn2)(c2ccc(Cl)cc2Cl)O1` (stereo not given), the outcome is reported as “inactive”.
In the case of `OC(c1ccc(Cl)cc1)(c1cncnc1)c1ccccc1Cl` (stereo not given), the AC50 is reported as 3.27 µM (active).
In the case of `CC(C)Oc1cc(-n2nc(C(C)(C)C)oc2=O)c(Cl)cc1Cl`, the AC50 is reported as 4.16 µM (active).
For `Cc1ccc(-c2c(Cl)nc(C#N)n2S(=O)(=O)N(C)C)cc1`, the AC50 was 6.03 µM (active).
With `C=CCC1=C(C)[C@@H](OC(=O)[C@@H]2[C@@H](C=C(C)C)C2(C)C)CC1=O` the outcome was “inactive”.
With `Cc1c(F)c(F)c(COC(=O)C2C(/C=C(\Cl)C(F)(F)F)C2(C)C)c(F)c1F` (stereo not given) the outcome was “inactive”.
With `COP(=S)(OC)Oc1nc(Cl)c(Cl)cc1Cl` the outcome was “inactive”.
With `C#CCOS(=O)OC1CCCCC1Oc1ccc(C(C)(C)C)cc1` (stereo not given) the outcome was “inactive”.
